Screens as filed in PubChem.
FBPA Giardia inh: qHTS Assay for Inhibitors of Fructose-1,6-bisphosphate Aldolase from Giardia Lamblia; purified Giardia FBPA; Potency, µM (series often up to 59.6 µM), for the others: at the highest dose activity, negative = inhibition, actives largely listed as inhibitors; 290,000 tested, 0.71% active; further: potency means the concentration at half of the fitted maximal effect; nearly all actives have a fitted effect of over 55% in size
Target sequence (A8B2U2 whole entry, looked up): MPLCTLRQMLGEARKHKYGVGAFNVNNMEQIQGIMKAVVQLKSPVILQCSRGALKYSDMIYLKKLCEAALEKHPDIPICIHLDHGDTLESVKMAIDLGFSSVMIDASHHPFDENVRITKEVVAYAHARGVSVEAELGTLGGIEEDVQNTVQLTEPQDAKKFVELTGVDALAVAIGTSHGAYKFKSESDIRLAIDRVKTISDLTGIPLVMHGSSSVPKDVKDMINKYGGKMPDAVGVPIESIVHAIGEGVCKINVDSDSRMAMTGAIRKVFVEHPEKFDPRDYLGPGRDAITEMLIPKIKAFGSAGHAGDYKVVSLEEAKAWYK
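40 nM FBPA preincubated 10 min at RT with compound (up to 57.5 uM final), then substrate plus GAPDH/TPI/NAD/arsenate coupling and diaphorase/resazurin added. Fluorescence read after 20 min at RT, 525/598 nm.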
Pf growth 96h: Primary qHTS for delayed death inhibitors of the malarial parasite plastid, 96 hour incubation; 320,000 tested, 6.9% active; P. falciparum luciferase reporter growth, 96 h; Potency, µM (doses to about 28.7 µM), for the others: top-dose activity change, negative = inhibition, actives largely listed as inhibitors; further: potency means the concentration at half of the fitted maximal effect
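P. falciparum expressing integrated firefly luciferase, in erythrocytes at 2% hematocrit, 0.05% parasitemia, incubated with compounds 96 h at 37 C, 5% CO2. Growth inhibition read as loss of luminescence; two-generation exposure targets delayed-death apicoplast inhibitors.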
HCMV inh: qHTS Assay for inhibitors of the human cytomegalovirus (HCMV) | activity change, negative = inhibition, % at 57.5 µM | HFF cells, HCMV-luciferase reporter, 72 h; hits give low values | AID 1259415, 2018 | 410,000 tested, 4.5% active; in the data active means activity change below about -60%; inconclusive means no clear call, values can overlap the other calls; inactive means above about -39%
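Compounds were evaluated in HFFs infected with an HCMV luciferase reporter virus (MOI 1 PFU/cell). Luciferase in lysates collected 72 h post infection served as the replication measure.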
Pf growth 48h: Primary qHTS for delayed death inhibitors of the malarial parasite plastid, 48 hour incubation. P. falciparum luciferase growth in erythrocytes, 48 h. AID 504832, 2011. Potency, µM (titrated, usually from 28.7 µM), for inactives: at the top dose activity change, negative = inhibition, hits mostly inhibitors. 310,000 tested, 5.9% active; further: potency means the concentration at half of the fitted maximal effect
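Luciferase-expressing P. falciparum in infected erythrocytes (2% hematocrit, 0.1% parasitemia final) in RPMI 1640/0.5% Albumax were exposed to compound for 48 hours at 37 C, 5% CO2; growth read as luminescence.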
Sm TGR inh: qHTS Assay for the Inhibitors of Schistosoma Mansoni Peroxiredoxins; AID 485364, 2010; purified TGR, DTNB reduction, TNB absorbance 405 nm; Schistosoma mansoni thioredoxin glutathione reductase (TGR), Q962Y6; Potency, µM (titrated, usually from 114 µM), without a hit: top-dose activity change, negative = inhibition, actives largely listed as inhibitors; 360,000 tested, 3% active; further: potency means the concentration at half of the fitted maximal effect; nearly all actives have a fitted effect of over 60% in size
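TGR 20 nM + NADPH 100 uM (dispensed conc.), cpd preinc 15 min RT; start with NADPH (500 uM addition) then DTNB (15 mM addition). Kinetic TNB absorbance, 405 nm filter. Four-parameter Hill fit across titration.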
* marks the source's active call; other numbers are inactive results; ? = inconclusive; · = not tested or not shown; [ ] = remark or other dose. This is a sample that favours compounds with a hit; in the whole collection about 14% have one here. Unless noted, the call rests on the fitted dose curve; in most records, active means well fitted curve in the direction sought with a large enough effect; inconclusive means small, poorly fitted or top-dose-only effect, or another doubt; inactive means no such curve, though single readings can be large; an effect the other way counts as inactive or inconclusive. On the % scale 0 is the no-effect control and ±100 the full control effect.

SMILES	FBPA Giardia inh	Pf growth 96h	HCMV inh	Pf growth 48h	Sm TGR inh
O=C(Nc1ccccc1)c1cccc(S(=O)(=O)N2CCCCC2)c1	-4%	?	?	1%	35%
CCOc1ccc(CN2CCN(Cc3cccn3-c3ncccn3)CC2CCO)cc1 (centres undefined)	-3%	-40%	5	?	-14%
COCc1cc(O)c(O)c(O)c1-c1c(COC)cc(O)c(O)c1O	4µM*	·	·	·	·
COc1ccc(C2CC(O)(c3ccccc3)Oc3cc(OC)ccc32)cc1 (centres undefined)	-18%	?	-10	12µM*	4%
Cc1ccc(Cn2ccnc2SCC(=O)NC2CCCC2)cc1	·	-13%	-15	-17%	-1%
Cc1nn(-c2ccccc2)c2sc(C(=O)NC3CCCCC3)cc12	-11%	5%	-15	?	-8%
COCCNc1ccnc(-c2c(C)noc2C)n1	-2%	·	·	·	·
COc1cc(OC)cc(C2=Cc3ccccc3C(CC(C)=O)N2c2ccc(C#CCCO)cc2)c1 (centres undefined)	·	·	37	·	·
CCN1C(=O)Cc2cc(S(=O)(=O)N3CCOCC3)ccc21	-3%	4%	42	25%	8%
O=C(N1CCCC1)C12CCC3CC(CC(C3)C1)C2	0%	9.3µM*	65	·	6%
NNC(=O)CN1C(=O)Nc2ccc(Cl)cc2C1c1ccccc1 (centres undefined)	9%	?	10	?	81%
CCN1CCN(C(=S)c2ccc([N+](=O)[O-])cc2)CC1	?	-24%	59	6%	2%
COc1ccc(/C=C/C(=O)Nc2ccc3nc4c(c(Nc5ccccc5OC)c3c2)CCCC4)cc1	·	·	-102*	·	-1%
Cc1ccc(C(=O)C2=C(O)C(=O)N(Cc3ccco3)C2c2cccc(Cl)c2)o1 (centres undefined)	·	30%	11	26%	50µM*
CCOc1ccc(NC(=O)CN2CCN(C(=O)c3ccco3)CC2)cc1S(=O)(=O)N1CCCC1	·	15µM*	35	?	1%
N#C/C(=C/c1ccc(N2CCOCC2)o1)c1ccc(Cl)cc1	?	218%	82	160%	1µM*
CCOc1ccccc1OC(=O)CN1C(=O)c2ccccc2C1=O	-3%	-22%	-15	7%	6%
CC(C)CO/N=C1/[C@H]2O[C@@H]2[C@@H](O)[C@H]2[C@H]1CCn1c(=O)n(Cc3cc4c(cc3Cl)OCO4)c(=O)n12	3%[12.9 µM]	·	·	·	·
COc1ccc(NC(=O)CCCNC(=O)c2ccc(Cl)cc2)cc1OC	7%	?	-19	10%	-4%
O=Cc1cn(-c2ccccc2)nc1-c1cccc([N+](=O)[O-])c1	·	·	-1	·	·
O=C(CSc1nnc(-c2ccncc2)n1Cc1ccco1)Nc1ccccc1Cl	3%	184%	2	-14%	-22%
Cc1cccc(NC(=O)Cn2c(O)c(N=NC(N)=S)c3ccccc32)c1	-4%	15µM*	29	-10%	2%
COc1ccc(S(=O)(=O)Nc2ccc(O)c3ccccc23)cc1	8%	·	-104*	?	20µM*
COc1ccc(NC(=O)c2ccc(-c3ccc(-c4noc(C)n4)cc3C)cc2)cc1OCCN(C)C	-8%	·	·	·	·
CCn1c(=O)c(C(=O)CN(C)Cc2ccc(F)cc2)c(N)n(Cc2ccccc2)c1=O	3%	?	-31	?	4%
SMILES	FBPA Giardia inh	Pf growth 96h	HCMV inh	Pf growth 48h	Sm TGR inh
COCCCn1c(SCC(=O)Nc2ccc(C(=O)OC)cc2)nc2ccccc2c1=O	0%	?	-21	8.3µM*	-3%
C=C1CC[C@H](O)C/C1=C/C=C1\CCC[C@]2(C)[C@H]1CC[C@H]2[C@@H](C)/C=C\[C@@H](C)C(C)C	-9%[21.7 µM]	·	·	·	·
COc1ccc(-c2[nH]ncc2CNCCn2cccn2)c(F)c1	1%	13µM*	-5	47%	?
CCOC(=O)C1CCCN(C(=O)c2ccc(NS(=O)(=O)c3ccc4[nH]c(=O)[nH]c4c3)cc2)C1 (centres undefined)	·	5.9µM*	-13	?	0%
Cc1ccc2[nH]c(C(=O)N3CCN(C(c4ccccc4)c4ccccc4)CC3)cc2c1	0%	?	-17	2.6µM*	-19%
COc1ccc(N2C(=O)C(OC(C)=O)C2c2ccc(C)cc2)cc1 (centres undefined)	-2%	21%	-64*	7%	-1%
CC(C)(C)OC(=O)NCCCCCNC(=O)c1[nH]cnc1C(=O)Nc1ccccc1	·	?	26	?	-5%
O=C(COC(=O)c1ccc(O)cc1O)NC1CC1	·	?	-5	-1%	-8%
CC(C)CCSc1nc(N2CCOCC2)c2c(c1C#N)CC(C)(C)OC2	0%	3%	-7	9.3µM*	1%
CN1C(=O)C(C)(C(Nc2ccccc2)c2ccccc2)c2ccccc21 (centres undefined)	·	·	20	·	·
O=[N+]([O-])c1ccc(N2CCCCC2)cc1NCCOc1ccccc1	3%	13µM*	-27	25%	5%
Cc1nn(C)c2c1c(-c1ccccc1)cc(=O)n2C(C)C(=O)NCCc1ccc(Cl)cc1 (centres undefined)	·	·	-7	·	0%
Cc1cc(C)c2c(CN3CCN(C/C=C/c4ccccc4)CC3)cc(=O)oc2c1	6%	7.4µM*	45	9.3µM*	-12%
COc1ccc(NC(=O)CSc2c3c(nc4ccc(Cl)cc24)CCCC3)cc1Cl	·	·	-80*	·	16%
CCN(CC)S(=O)(=O)c1ccc(NC(=O)c2ccc(N3CCCC3=O)cc2)cc1	·	·	-76*	·	·
CCC(c1nnnn1Cc1ccccc1)N1CCN(C(=O)c2ccco2)CC1 (centres undefined)	-2%	2%	-26	-22%	?
CCCS(=O)(=O)NC(=O)C1(C)CCN(C(=O)c2ccc(SC(F)(F)F)cc2)C1 (centres undefined)	·	·	-12	·	·
Cc1cnc(NC(=O)/C=C/c2ccc(Br)o2)s1	1%	35%	0	111%	-1%
Cn1nc(C(F)(F)F)c2cc(C(=O)Nc3ccc(F)cc3F)sc21	-5%	-23%	?	?	2%
O=C(NC1CCN(Cc2ccc(Cl)cc2Cl)CC1)c1ccccc1	0%	2.9µM*	-81*	-16%[0.00184 µM]	6%
O=Cc1cn(Cc2ccc(Br)cc2)c2ccccc12	-2%	20%	-10	7%	20%
CC(C)(CO)NC(=S)NCc1ccco1	?	35%	-36	?	25µM*
CCC(C)NCCCCOc1ccc(Cl)cc1C (centres undefined)	-7%	88%	?	-85%	-5%
Cc1cc(C)n2nc(SCc3nc4ccccc4[nH]3)nc2n1	-15%	7.4µM*	0	45%	-10%
C[C@H](NC(=O)c1nc[nH]c1C(=O)N[C@@H](CCCCNC(=O)OC(C)(C)C)C(=O)OC(C)(C)C)c1ccccc1	-13%	?	-37	10µM*	-21%
